From PubChem
ATXN2 expr inh: Primary qHTS for Inhibitors of ATXN expression; HEK-293 ATXN2-luciferase reporter, luminescence, 24 h; Potency, µM (series often up to 57 µM), for inactives: top-dose activity change, negative = inhibition, hits mostly inhibitors; 360,000 tested, 0.72% active; AID 1745845, 2022; note: % is set by controls: 0 for no effect and ±100 for the full control effect; nearly all actives have a fitted effect of over 55% in size
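ATXN2-luciferase reporter cells (luciferase flanked by upstream and downstream ATXN2 gene portions) were treated 24 h at 37 °C with compounds at up to 57 uM. SteadyGlo luminescence gave expression; GF-AFC fluorescence gave viability.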
RORg inh: qHTS for inhibitors of ROR gamma transcriptional activity. Nuclear receptor ROR-gamma (Mus musculus), P51450. Drosophila S2 Gal4-RORgamma UAS-luciferase reporter, 20 h. Potency, µM (doses to about 53.6 µM), inactives show at the top dose activity change, negative = inhibition, most hits filed as inhibitors. 310,000 tested, 5.4% active; note: % is set by controls: 0 for no effect and ±100 for the full control effect; nearly all actives have a fitted effect of over 60% in size
Target sequence (P51450 whole entry, looked up, the tested form may be a part): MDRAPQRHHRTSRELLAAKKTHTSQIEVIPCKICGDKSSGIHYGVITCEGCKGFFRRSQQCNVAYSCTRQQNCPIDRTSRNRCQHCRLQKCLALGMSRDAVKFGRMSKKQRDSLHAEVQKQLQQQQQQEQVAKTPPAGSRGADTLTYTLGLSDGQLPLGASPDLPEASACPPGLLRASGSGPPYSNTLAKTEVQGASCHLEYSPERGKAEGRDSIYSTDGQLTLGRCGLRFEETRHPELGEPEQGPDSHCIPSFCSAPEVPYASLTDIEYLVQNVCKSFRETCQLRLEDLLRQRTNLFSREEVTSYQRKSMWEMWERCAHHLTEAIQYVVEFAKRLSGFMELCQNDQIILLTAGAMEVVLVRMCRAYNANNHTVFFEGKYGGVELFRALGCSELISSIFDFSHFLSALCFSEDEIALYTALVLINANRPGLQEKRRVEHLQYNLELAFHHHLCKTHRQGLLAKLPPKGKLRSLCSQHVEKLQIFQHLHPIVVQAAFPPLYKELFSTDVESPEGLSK
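A Gal4/UAS one-hybrid system in insect cells: metallothionein-promoter Gal4–ROR gamma fusion plus Photinus luciferase reporter. Copper sulfate 700 uM final, 20 hr ambient incubation, luminescent detection after 10 min with reagent.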
VP16 counter: VP16 counterscreen qHTS for inhibitors of ROR gamma transcriptional activity | 310,000 tested, 3.5% active | Drosophila S2 Gal4-VP16 UAS-luciferase, luminescence, 20 h | Potency, µM (top dose mostly 53.6 µM), without a hit: top-dose activity, negative = inhibition, most hits filed as inhibitors | AID 2546, 2010;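 note: Gal4-VP16 expression switched on by copper sulfate through the metallothionein promoter; % is set by controls: 0 for no effect and ±100 for the full control effect; nearly all actives have a fitted effect of over 50% in size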
TGFb SMAD3 inh: qHTS for Inhibitors of TGF-b | HepG2 CAGA-GFP TGF-b/SMAD3 reporter, GFP fluorescence, 18 h; TGF-beta stimulated, 500 pg/mL final | Potency, µM (top dose mostly 46.1 µM), inactives show at the highest dose activity, negative = inhibition, actives largely listed as inhibitors | 410,000 tested, 1.2% active | AID 588855, 2011; note: % is set by controls: 0 for no effect and ±100 for the full control effect; nearly all actives have a fitted effect of over 65% in size
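Cell-based qHTS in HEPG2 carrying a CAGA-GFP Smad reporter; compounds added before 500 pg/mL final TGF-beta, 18 h incubation at 37 degrees C, GFP fluorescence quantified per cell by imaging cytometry.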
S2 tox: Viability Counterscreen for Primary qHTS for Inhibitors of ATXN expression | S2 cells (HEK-293 line with an ATXN2-luciferase reporter) viability, CellTiter-Fluor protease fluorescence, 24 h | 400,000 tested, 0.49% active | AID 651635, 2014 | Potency, µM (series often up to 56.7 µM), usual class: cytotoxic; note: nearly all actives have a fitted effect of over 40% in size
HepG2 tox-1: qHTS for Inhibitors of TGF-b: Cytotox Counterscreen; Potency, µM (titrated, usually from 46.1 µM), for the others: top-dose activity change, negative = cytotoxicity, hits mostly cytotoxic; HepG2 CAGA-GFP viability, ATP luminescence, 18 h; 410,000 tested, 0.76% active
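CellTiter-Glo luminescence gave cytotoxicity after 18 hours at 37 degrees C. The cells were HepG2 CAGA-GFP in 1% FBS DMEM, stimulated with 500 pg/mL TGF-beta after compound addition. %Activity was normalised to no-cell wells (complete cell-killing) and DMSO (no toxicity), and curves were fitted and classified.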
TGFb confirm: qHTS for Inhibitors of TGF-b: Confirmation of Cherry Picks; shares compounds with TGFb SMAD3 inh; HepG2 CAGA-GFP TGF-b reporter, GFP fluorescence, 18 h; cells stimulated with TGF-beta, 500 pg/mL; Potency, µM (series often up to 46.1 µM), inactives show at the highest dose activity, negative = inhibition, most hits filed as inhibitors; 1,600 tested, 63% active; note: % is set by controls: 0 for no effect and ±100 for the full control effect; nearly all actives have a fitted effect of over 65% in size
HepG2 tox-2: qHTS for Inhibitors of TGF-b: Cytotox Counterscreen for Cherry Picks; shares compounds with TGFb SMAD3 inh; HepG2 CAGA-GFP viability, ATP luminescence, 18 h; cells stimulated with TGF-beta, 500 pg/mL; 1,600 tested, 27% active; Potency, µM (series often up to 46.1 µM), for inactives: at the highest dose activity, negative = cytotoxicity, most hits filed as inhibitors; note: % is set by controls: 0 for no effect and ±100 for the full control effect; nearly all actives have a fitted effect of over 70% in size
CCL64 TGFb inh: qHTS for Inhibitors of TGF-b: CCL64 Cells Orthogonal Assay for Cherry Picks. shares compounds with TGFb SMAD3 inh. CCL64 CAGA-GFP reporter, TGF-b stimulated, GFP fluorescence, 18 h. Potency, µM (titrated, usually from 46.1 µM), without a hit: at the top dose activity, negative = inhibition, actives largely listed as inhibitors. 1,600 tested, 41% active. AID 720536, 2013; note: nearly all actives have a fitted effect of over 65% in size
TGFb COP inh: qHTS for Inhibitors of TGF-b: Hit Validation in HepG2 Cells using COP promoter; HepG2 COP-GFP TGF-b reporter, GFP fluorescence, 18 h; cells stimulated by added recombinant TGF-beta; 1,600 tested, 3% active; Potency, µM (top dose mostly 46.1 µM), for inactives: at the top dose activity, negative = inhibition, actives largely listed as inhibitors; shares compounds with TGFb SMAD3 inh; note: nearly all actives have a fitted effect of over 70% in size
* = called active by the depositor; [ ] = dose if it differs, or a comment. Only some compounds are listed: those with a hit (about 6.3% of all), similar ones and a draw of the others. Calls come from the whole dose curve; as a rule, active = well fitted curve in the direction sought with a large enough effect; inconclusive = small, poorly fitted or top-dose-only effect, or another doubt; inactive = no such curve, though single readings can be large; an effect the other way counts as inactive or inconclusive. Potency is the fitted concentration of half-maximal effect.

What do the screens show for `Cc1ccc(C(=O)C2CCN(CC(=O)Nc3nc(C)cs3)CC2)cc1`?
ATXN2 expr inh: -15%; RORg inh: -3%; VP16 counter: -12%; TGFb SMAD3 inh: inconclusive; S2 tox: inactive; HepG2 tox-1: -1%; TGFb confirm: 18µM*; HepG2 tox-2: -13%; CCL64 TGFb inh: 5%; TGFb COP inh: 0%

How did O=C(CCC(=O)Nc1ccc(F)cc1)N/N=C/c1c[nH]c2ccccc12 do in these assays?
ATXN2 expr inh: -26%; RORg inh: 2%; VP16 counter: 7%; TGFb SMAD3 inh: 4%; S2 tox: inactive; HepG2 tox-1: -2%

What do the screens show for `O=C(NCc1cccc(Cl)c1)C1CCCN(c2nn3cc(-c4ccc(F)cc4)nc3s2)C1` (configuration not stated)?
TGFb SMAD3 inh: 0%; HepG2 tox-1: -29%

What do the screens show for `O=[N+]([O-])c1c(Nc2ccccn2)cc(Cl)c2nonc12`?
ATXN2 expr inh: 28µM*; RORg inh: 13µM*; VP16 counter: 8.9µM*; TGFb SMAD3 inh: 3.2µM*; S2 tox: inconclusive; HepG2 tox-1: -91%; TGFb confirm: 4.6µM*; HepG2 tox-2: 4.6µM*; CCL64 TGFb inh: 4.6µM*; TGFb COP inh: 5.2µM*

What do the screens show for `c1ccc2sc(C3CCN(Cc4nnnn4Cc4ccc5c(c4)OCO5)CC3)nc2c1`?
ATXN2 expr inh: -19%; RORg inh: 24%; VP16 counter: -10%; TGFb SMAD3 inh: 14µM*; S2 tox: inactive; HepG2 tox-1: -29%; TGFb confirm: inconclusive; HepG2 tox-2: -21%; CCL64 TGFb inh: 27%; TGFb COP inh: -5%

Results for COCc1nc2ccccc2n1Cc1ccccc1C ?
ATXN2 expr inh: -3%; RORg inh: inconclusive; VP16 counter: 9%; TGFb SMAD3 inh: -9%; S2 tox: inactive; HepG2 tox-1: -8%

Results for Cc1ccc(CNC(=O)c2cc3c(C)nc4ccccc4c3o2)cc1 ?
ATXN2 expr inh: inconclusive; RORg inh: 41%; VP16 counter: 18µM*; TGFb SMAD3 inh: inconclusive; S2 tox: inconclusive; HepG2 tox-1: -15%; TGFb confirm: 18µM*; HepG2 tox-2: -25%; CCL64 TGFb inh: -8%; TGFb COP inh: 24%

What do the screens show for `Cc1cscc1-c1ccc(C(=O)Nc2c(C)cccc2C)o1`?
ATXN2 expr inh: -28%; TGFb SMAD3 inh: 14µM*; S2 tox: inconclusive; HepG2 tox-1: -25%; TGFb confirm: 12µM*; HepG2 tox-2: -13%; CCL64 TGFb inh: -29%; TGFb COP inh: 17%

How did CC(C)(C)NC(=O)COC(=O)CNC(=O)C1CCCCC1 do in these assays?
TGFb SMAD3 inh: 7%; HepG2 tox-1: 11%

Results for CCSCCc1nnc(NC(=O)Nc2cccc(C(F)(F)F)c2)s1 ?
ATXN2 expr inh: inconclusive; RORg inh: inconclusive; VP16 counter: 18µM*; TGFb SMAD3 inh: 4.5µM*; S2 tox: inactive; HepG2 tox-1: -35%; TGFb confirm: 5.2µM*; HepG2 tox-2: inconclusive; CCL64 TGFb inh: 7.3µM*; TGFb COP inh: 104%

What do the screens show for `O=C(Nc1cccc(-n2cnnn2)c1)c1cc(Cl)ccc1Cl`?
ATXN2 expr inh: -4%; RORg inh: 28%; VP16 counter: 2%; TGFb SMAD3 inh: 16µM*; S2 tox: inactive; HepG2 tox-1: -27%; TGFb confirm: inconclusive; HepG2 tox-2: inconclusive; CCL64 TGFb inh: -6%; TGFb COP inh: 30%

How did Cc1ccc(S(=O)(=O)Nc2ccc3c(c2)C(=O)N([C@H](C)CO)C[C@H](C)[C@@H](CN(C)Cc2ccc(-c4ccccc4)cc2)O3)cc1 do in these assays?
ATXN2 expr inh: 0%; TGFb SMAD3 inh: 10µM*; S2 tox: inconclusive; HepG2 tox-1: -16%; TGFb confirm: 9.2µM*; HepG2 tox-2: inconclusive; CCL64 TGFb inh: 21µM*; TGFb COP inh: 61%

Results for CC(C)(C)CC(C)(C)N=C1Nc2ccccc2N[C@]12C[C@H]1CCCC(=O)N3CC[C@@H](C2)[C@@H]13 ?
TGFb SMAD3 inh: inconclusive; HepG2 tox-1: -24%

Results for CC(C)C[C@H]1CNC(=S)N1C[C@H]1CCCN1C[C@H](Cc1ccccc1)N1C[C@H](Cc2ccc(O)cc2)N(CC2CCCCCC2)C1=S ?
ATXN2 expr inh: inconclusive; TGFb SMAD3 inh: 10µM*; S2 tox: 16µM*; HepG2 tox-1: -21%; TGFb confirm: 18µM*; HepG2 tox-2: inconclusive; CCL64 TGFb inh: inconclusive; TGFb COP inh: 35%
